According to ChEMBL document CHEMBL1961873, “Compounds: GSK PKIS; Assays: Nanosyn kinase panel” (2012):

What was measured:
[1] = molecular target: Casein kinase I isoform gamma-2 (Homo sapiens) (UniProt P78368); settings: at 1 µM
[2] = molecular target: Casein kinase I isoform gamma-3 (Homo sapiens) (UniProt Q9Y6M4); settings: at 0.1 µM
[3] = molecular target: Casein kinase I isoform gamma-3 (Homo sapiens) (UniProt Q9Y6M4); settings: at 1 µM
[4] = molecular target: Cyclin-dependent kinase 1 (Homo sapiens) (UniProt P06493); settings: at 0.1 µM
Chain of Cyclin-dependent kinase 1 (Homo sapiens) (P06493 whole entry, looked up): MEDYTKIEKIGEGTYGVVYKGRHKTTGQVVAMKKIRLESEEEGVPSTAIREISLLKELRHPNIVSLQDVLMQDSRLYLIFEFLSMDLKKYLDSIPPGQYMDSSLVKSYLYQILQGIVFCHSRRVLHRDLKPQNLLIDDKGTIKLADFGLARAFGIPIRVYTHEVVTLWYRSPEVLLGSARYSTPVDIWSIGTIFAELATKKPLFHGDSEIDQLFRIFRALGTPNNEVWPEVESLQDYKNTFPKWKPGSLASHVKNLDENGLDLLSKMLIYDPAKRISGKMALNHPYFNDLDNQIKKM

[5] = molecular target: Cyclin-dependent kinase 1 (Homo sapiens) (UniProt P06493); settings: at 1 µM
[6] = molecular target: Cyclin-dependent kinase 2 (Homo sapiens) (UniProt P24941); settings: at 0.1 µM
[7] = molecular target: Cyclin-dependent kinase 2 (Homo sapiens) (UniProt P24941); settings: at 1 µM
[8] = molecular target: Cyclin-dependent kinase 2 (Homo sapiens) (UniProt P24941); settings: at 0.1 µM; remark: listed apart in the source
[9] = molecular target: Cyclin-dependent kinase 2 (Homo sapiens) (UniProt P24941); settings: at 1 µM; remark: listed apart in the source
[10] = molecular target: T1, CDK3/Cyclin E (Homo sapiens) (UniProt P24864+Q00526); settings: at 0.1 µM
T1 sequence (P24864 whole entry, looked up): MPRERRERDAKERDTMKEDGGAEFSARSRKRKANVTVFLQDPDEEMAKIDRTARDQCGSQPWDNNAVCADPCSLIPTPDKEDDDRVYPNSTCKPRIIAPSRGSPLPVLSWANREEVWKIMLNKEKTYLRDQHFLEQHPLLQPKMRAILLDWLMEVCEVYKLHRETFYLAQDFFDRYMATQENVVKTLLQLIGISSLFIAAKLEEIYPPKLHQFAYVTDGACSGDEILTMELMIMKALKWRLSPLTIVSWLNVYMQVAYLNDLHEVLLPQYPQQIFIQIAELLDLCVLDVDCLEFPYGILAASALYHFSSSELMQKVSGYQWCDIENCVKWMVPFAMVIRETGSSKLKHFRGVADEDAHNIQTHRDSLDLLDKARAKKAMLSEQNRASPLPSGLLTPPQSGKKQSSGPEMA
T1 sequence (Q00526 whole entry, looked up): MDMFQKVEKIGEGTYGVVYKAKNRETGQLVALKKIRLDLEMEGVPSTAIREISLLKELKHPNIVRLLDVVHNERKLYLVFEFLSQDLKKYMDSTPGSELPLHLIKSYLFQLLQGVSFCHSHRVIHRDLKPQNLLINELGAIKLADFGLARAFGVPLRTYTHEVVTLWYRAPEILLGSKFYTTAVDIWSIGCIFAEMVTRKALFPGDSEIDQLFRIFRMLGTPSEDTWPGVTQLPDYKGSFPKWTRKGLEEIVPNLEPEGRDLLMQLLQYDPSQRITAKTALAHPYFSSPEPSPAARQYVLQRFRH

[11] = molecular target: T1, CDK3/Cyclin E (Homo sapiens); settings: at 1 µM
[12] = molecular target: Cyclin-dependent kinase 4 (Homo sapiens) (UniProt P11802); settings: at 0.1 µM
Chain of Cyclin-dependent kinase 4 (Homo sapiens) (P11802 whole entry): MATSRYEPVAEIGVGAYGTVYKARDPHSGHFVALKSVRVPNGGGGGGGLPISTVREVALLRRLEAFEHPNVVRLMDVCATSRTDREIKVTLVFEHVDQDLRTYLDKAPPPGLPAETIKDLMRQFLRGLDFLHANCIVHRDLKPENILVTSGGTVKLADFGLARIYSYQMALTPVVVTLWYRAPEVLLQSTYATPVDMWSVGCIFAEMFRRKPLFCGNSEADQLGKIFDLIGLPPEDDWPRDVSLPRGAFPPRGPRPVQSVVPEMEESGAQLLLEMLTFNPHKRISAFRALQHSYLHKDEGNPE

[13] = molecular target: Cyclin-dependent kinase 4 (Homo sapiens) (UniProt P11802); settings: at 1 µM
[14] = molecular target: Cyclin-dependent kinase 5 (Homo sapiens) (UniProt Q00535); settings: at 0.1 µM
Chain of Cyclin-dependent kinase 5 (Homo sapiens) (Q00535 whole entry, looked up): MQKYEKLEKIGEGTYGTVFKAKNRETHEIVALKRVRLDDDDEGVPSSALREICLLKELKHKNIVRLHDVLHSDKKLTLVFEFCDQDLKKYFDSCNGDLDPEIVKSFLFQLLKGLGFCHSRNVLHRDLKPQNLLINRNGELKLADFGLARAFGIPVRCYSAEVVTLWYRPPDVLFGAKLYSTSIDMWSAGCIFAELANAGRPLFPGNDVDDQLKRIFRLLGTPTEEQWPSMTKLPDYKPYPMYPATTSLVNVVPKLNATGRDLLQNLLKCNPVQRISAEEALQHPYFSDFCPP

[15] = molecular target: Cyclin-dependent kinase 5 (Homo sapiens) (UniProt Q00535); settings: at 1 µM
[16] = molecular target: Cyclin-dependent kinase 6 (Homo sapiens) (UniProt Q00534); settings: at 0.1 µM
Chain of Cyclin-dependent kinase 6 (Homo sapiens) (Q00534 whole entry): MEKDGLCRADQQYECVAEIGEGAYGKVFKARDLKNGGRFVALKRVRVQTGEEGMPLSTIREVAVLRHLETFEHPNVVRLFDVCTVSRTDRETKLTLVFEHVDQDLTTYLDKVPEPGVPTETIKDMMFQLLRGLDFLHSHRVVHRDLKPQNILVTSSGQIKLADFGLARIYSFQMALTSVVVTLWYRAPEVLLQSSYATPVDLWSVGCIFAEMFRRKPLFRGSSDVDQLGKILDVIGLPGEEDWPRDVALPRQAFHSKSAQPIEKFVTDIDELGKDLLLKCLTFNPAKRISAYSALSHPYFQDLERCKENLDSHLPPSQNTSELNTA

[17] = molecular target: Cyclin-dependent kinase 6 (Homo sapiens) (UniProt Q00534); settings: at 1 µM
[18] = molecular target: Dual specificity protein kinase CLK2 (Homo sapiens) (UniProt P49760); settings: at 0.1 µM
Chain of Dual specificity protein kinase CLK2 (Homo sapiens) (P49760 whole entry, looked up): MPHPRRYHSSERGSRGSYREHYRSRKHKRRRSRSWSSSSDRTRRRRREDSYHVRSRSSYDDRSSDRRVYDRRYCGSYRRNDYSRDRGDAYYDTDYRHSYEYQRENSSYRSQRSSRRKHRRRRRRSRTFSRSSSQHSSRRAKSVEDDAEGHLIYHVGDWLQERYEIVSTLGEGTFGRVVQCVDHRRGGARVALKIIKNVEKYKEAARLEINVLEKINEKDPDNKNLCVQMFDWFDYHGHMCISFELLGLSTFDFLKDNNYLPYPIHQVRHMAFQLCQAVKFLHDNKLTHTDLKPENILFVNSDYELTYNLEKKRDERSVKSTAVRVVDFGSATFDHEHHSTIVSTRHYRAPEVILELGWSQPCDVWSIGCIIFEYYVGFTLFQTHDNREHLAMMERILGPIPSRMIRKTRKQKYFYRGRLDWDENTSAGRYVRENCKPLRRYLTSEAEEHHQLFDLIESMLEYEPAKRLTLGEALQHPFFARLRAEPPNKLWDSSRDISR

[19] = molecular target: Dual specificity protein kinase CLK2 (Homo sapiens) (UniProt P49760); settings: at 1 µM
[20] = molecular target: Dual specificity protein kinase CLK3 (Homo sapiens) (UniProt P49761); settings: at 0.1 µM
Chain of Dual specificity protein kinase CLK3 (Homo sapiens) (P49761 whole entry, looked up): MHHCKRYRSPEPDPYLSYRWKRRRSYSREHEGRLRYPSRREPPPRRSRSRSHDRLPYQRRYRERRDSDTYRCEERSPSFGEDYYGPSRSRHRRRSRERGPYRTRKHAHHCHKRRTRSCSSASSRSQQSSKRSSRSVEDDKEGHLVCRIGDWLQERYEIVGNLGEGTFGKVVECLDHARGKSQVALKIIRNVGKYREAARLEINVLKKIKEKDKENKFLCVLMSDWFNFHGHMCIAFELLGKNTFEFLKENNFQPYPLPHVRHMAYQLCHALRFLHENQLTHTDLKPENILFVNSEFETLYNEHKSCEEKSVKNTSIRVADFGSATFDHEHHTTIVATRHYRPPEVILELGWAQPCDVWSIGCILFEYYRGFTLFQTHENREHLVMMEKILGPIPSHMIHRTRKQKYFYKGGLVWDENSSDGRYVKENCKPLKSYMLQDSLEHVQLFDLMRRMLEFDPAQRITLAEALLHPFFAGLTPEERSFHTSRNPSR

Chain of Casein kinase I isoform gamma-2 (Homo sapiens) (P78368 whole entry, looked up, canonical isoform): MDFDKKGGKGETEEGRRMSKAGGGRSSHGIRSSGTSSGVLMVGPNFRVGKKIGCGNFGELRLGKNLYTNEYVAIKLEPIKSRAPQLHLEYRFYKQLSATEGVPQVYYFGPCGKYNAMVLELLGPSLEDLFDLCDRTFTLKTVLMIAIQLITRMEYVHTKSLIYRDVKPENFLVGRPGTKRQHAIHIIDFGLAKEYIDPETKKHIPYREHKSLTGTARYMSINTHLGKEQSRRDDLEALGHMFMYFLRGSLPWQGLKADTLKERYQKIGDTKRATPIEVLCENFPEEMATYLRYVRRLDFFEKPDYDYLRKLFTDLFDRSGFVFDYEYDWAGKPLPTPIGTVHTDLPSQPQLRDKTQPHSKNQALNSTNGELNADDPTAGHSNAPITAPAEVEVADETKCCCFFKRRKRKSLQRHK
Chain of Casein kinase I isoform gamma-3 (Homo sapiens) (Q9Y6M4 whole entry, looked up, canonical isoform): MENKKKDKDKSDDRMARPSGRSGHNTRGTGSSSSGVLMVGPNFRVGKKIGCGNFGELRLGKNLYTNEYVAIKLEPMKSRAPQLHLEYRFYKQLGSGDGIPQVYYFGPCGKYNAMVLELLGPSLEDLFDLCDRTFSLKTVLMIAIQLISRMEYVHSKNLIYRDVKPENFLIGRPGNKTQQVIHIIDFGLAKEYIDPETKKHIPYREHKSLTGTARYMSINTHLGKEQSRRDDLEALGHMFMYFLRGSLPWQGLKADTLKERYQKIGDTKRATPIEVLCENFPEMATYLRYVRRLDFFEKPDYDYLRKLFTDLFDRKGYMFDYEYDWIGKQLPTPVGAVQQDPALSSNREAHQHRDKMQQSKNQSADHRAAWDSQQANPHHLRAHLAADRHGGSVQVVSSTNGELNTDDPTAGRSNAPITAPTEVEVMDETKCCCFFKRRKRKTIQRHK

NCc1ccc(-n2c(-c3nonc3N)nc3cnccc32)cc1
inhibition [1]: 7.87% | inhibition [2]: 2.05% | inhibition [3]: 10.7% | inhibition [4]: 3.12% | inhibition [5]: 10.5% | inhibition [6]: 5.13% | inhibition [7]: 30.4% | inhibition [8]: 10.1% | inhibition [9]: 31.4% | inhibition [10]: 6.87% | inhibition [11]: 6.36% | inhibition [12]: 5.03% | inhibition [13]: 10.2% | inhibition [14]: 4.76% | inhibition [15]: 11.9% | inhibition [16]: -0.37% | inhibition [17]: 5.55% | inhibition [18]: 6.2% | inhibition [19]: 28.7% | inhibition [20]: 2.13%

Cc1nnc(-c2ccc(C)c(-c3ccc(C(=O)NCc4ccc(Cl)cc4)cc3)c2)o1
inhibition [1]: 1.06% | inhibition [2]: -1.5% | inhibition [3]: -0.65% | inhibition [4]: -3.13% | inhibition [5]: -1.46% | inhibition [6]: -1.4% | inhibition [7]: -2.99% | inhibition [8]: 0.91% | inhibition [9]: 0.03% | inhibition [10]: 4.6% | inhibition [11]: -2.98% | inhibition [12]: -0.53% | inhibition [13]: 0.24% | inhibition [14]: -2.39% | inhibition [15]: -4.02% | inhibition [16]: -7.02% | inhibition [17]: -4.88% | inhibition [18]: -0.33% | inhibition [19]: 0.92% | inhibition [20]: -1.37%

O=C1NC(=O)C(c2cccc(Cl)c2)=C1Nc1ccc(Cl)c(C(=O)O)c1
inhibition [1]: 3.4% | inhibition [2]: 1.59% | inhibition [3]: 0.02% | inhibition [4]: 0.24% | inhibition [5]: 2.57% | inhibition [6]: 2% | inhibition [7]: 9.11% | inhibition [8]: 1.73% | inhibition [9]: 1.86% | inhibition [10]: 3.54% | inhibition [11]: -3.39% | inhibition [12]: 1.47% | inhibition [13]: 1.74% | inhibition [14]: -0.04% | inhibition [15]: 1.05% | inhibition [16]: -2.3% | inhibition [17]: 1.32% | inhibition [18]: 3.2% | inhibition [19]: 0.9% | inhibition [20]: 1.12%

CN(C)CCOc1ccc(-c2cc(-c3ccc4c(c3)CCC4=NO)c(-c3ccncc3)o2)cc1
inhibition [1]: -0.77% | inhibition [2]: -0.76% | inhibition [3]: -0.08% | inhibition [4]: 0.53% | inhibition [5]: 1.85% | inhibition [6]: -0.07% | inhibition [7]: 0.53% | inhibition [8]: -0.38% | inhibition [9]: 0.33% | inhibition [10]: -2.82% | inhibition [11]: -0.71% | inhibition [12]: -0.67% | inhibition [13]: 1.69% | inhibition [14]: 0.66% | inhibition [15]: 0.57% | inhibition [16]: -3.52% | inhibition [17]: -0.6% | inhibition [18]: 0.73% | inhibition [19]: -1.28% | inhibition [20]: -0.3%

COc1cc2ncn(-c3cc(OCCc4ccccc4)c(C(N)=O)s3)c2cc1OC
inhibition [1]: 7.82% | inhibition [2]: 2.44% | inhibition [3]: 6.34% | inhibition [4]: 0.36% | inhibition [5]: 1.62% | inhibition [6]: 0.55% | inhibition [7]: 3.19% | inhibition [8]: 2.3% | inhibition [9]: 5.22% | inhibition [10]: 1.71% | inhibition [11]: 0.51% | inhibition [12]: 1.86% | inhibition [13]: 1.87% | inhibition [14]: 0.7% | inhibition [15]: 1.45% | inhibition [16]: -3.45% | inhibition [17]: 2.54% | inhibition [18]: 1.3% | inhibition [19]: 2.64% | inhibition [20]: 0.57%

O=C(NCC1CC1)c1ccc(-c2cccc(C(=O)NC3CC3)c2)cc1
inhibition [1]: 2.47% | inhibition [2]: 0.19% | inhibition [3]: 2.3% | inhibition [4]: -0.46% | inhibition [5]: 1.27% | inhibition [6]: 1.17% | inhibition [7]: 9.03% | inhibition [8]: 2.3% | inhibition [9]: 2.72% | inhibition [10]: -0.72% | inhibition [11]: 2.64% | inhibition [12]: 2.46% | inhibition [13]: 2.18% | inhibition [14]: 0.16% | inhibition [15]: 0.99% | inhibition [16]: 5.87% | inhibition [17]: -0.5% | inhibition [18]: -0.19% | inhibition [19]: 1.77% | inhibition [20]: 0.44%

CN(C)c1ccc2c(c1)/C(=C/Nc1ccc(S(N)(=O)=O)cc1)C(=O)N2
inhibition [1]: 1.27% | inhibition [2]: 0.48% | inhibition [3]: 0.92% | inhibition [4]: 6.23% | inhibition [5]: 33.9% | inhibition [6]: 21.8% | inhibition [7]: 82.6% | inhibition [8]: 16.3% | inhibition [9]: 54% | inhibition [10]: 5.6% | inhibition [11]: 38.9% | inhibition [12]: 11.3% | inhibition [13]: 43.5% | inhibition [14]: 16.2% | inhibition [15]: 57% | inhibition [16]: 4.7% | inhibition [17]: 48.2% | inhibition [18]: 1.72% | inhibition [19]: 11% | inhibition [20]: 0.66%

Clc1ccc(CNc2nccc(-c3cnn4ncccc34)n2)cc1
inhibition [1]: 12% | inhibition [2]: -0.98% | inhibition [3]: 12.9% | inhibition [4]: 7.01% | inhibition [5]: 36.3% | inhibition [6]: 4.06% | inhibition [7]: 17.6% | inhibition [8]: 4.31% | inhibition [9]: 21.5% | inhibition [10]: 3.02% | inhibition [11]: 17.3% | inhibition [12]: 3.89% | inhibition [13]: 20.1% | inhibition [14]: 7.08% | inhibition [15]: 36.9% | inhibition [16]: 13.8% | inhibition [17]: 11% | inhibition [18]: 7.28% | inhibition [19]: 43.6% | inhibition [20]: 1.27%

Fc1ccc(-c2ncn(CCCN3CCOCC3)c2-c2ccncc2)cc1
inhibition [1]: 0.86% | inhibition [2]: 0% | inhibition [3]: -0.19% | inhibition [4]: 0.43% | inhibition [5]: 2.72% | inhibition [6]: 1.19% | inhibition [7]: 0.72% | inhibition [8]: 2.29% | inhibition [9]: 5.92% | inhibition [10]: 2.27% | inhibition [11]: 1.42% | inhibition [12]: 0.02% | inhibition [13]: 5.08% | inhibition [14]: 1.43% | inhibition [15]: 3.98% | inhibition [16]: -8.34% | inhibition [17]: -1.04% | inhibition [18]: 1.11% | inhibition [19]: 2.52% | inhibition [20]: -1.43%

Cc1ccc(NC(=O)c2ccoc2)cc1-c1ccc(C(=O)NCC2CC2)cc1
inhibition [1]: 3.57% | inhibition [2]: 2.63% | inhibition [3]: 2.71% | inhibition [4]: 1.06% | inhibition [5]: 1.75% | inhibition [6]: -0.08% | inhibition [7]: 1.04% | inhibition [8]: 0.91% | inhibition [9]: 3.1% | inhibition [10]: -0.03% | inhibition [11]: -5.1% | inhibition [12]: 0.87% | inhibition [13]: 2.89% | inhibition [14]: 0.24% | inhibition [15]: 1.07% | inhibition [16]: -5.62% | inhibition [17]: 0.19% | inhibition [18]: 0.43% | inhibition [19]: -2.64% | inhibition [20]: 0.53%

Fc1ccc(-c2nc3n(c2-c2ccncc2)CCS3)cc1
inhibition [1]: 4.78% | inhibition [2]: 0.7% | inhibition [3]: 8.82% | inhibition [4]: -2.26% | inhibition [5]: -3.55% | inhibition [6]: -1.04% | inhibition [7]: 1.08% | inhibition [8]: 0.41% | inhibition [9]: 0.29% | inhibition [10]: 4.27% | inhibition [11]: -2.73% | inhibition [12]: -1.97% | inhibition [13]: -0.8% | inhibition [14]: -2.49% | inhibition [15]: -2.61% | inhibition [16]: -7.51% | inhibition [17]: -1.4% | inhibition [18]: 1.78% | inhibition [19]: 0.05% | inhibition [20]: -1.51%

C/C(Nc1ccc(S(N)(=O)=O)cc1)=C1/C(=O)Nc2ccccc21
inhibition [1]: 18.7% | inhibition [2]: -1.23% | inhibition [3]: 19.1% | inhibition [4]: 0.68% | inhibition [5]: 14.5% | inhibition [6]: 7.75% | inhibition [7]: 56% | inhibition [8]: 8.8% | inhibition [9]: 48.1% | inhibition [10]: 9.17% | inhibition [11]: 50.1% | inhibition [12]: 3.5% | inhibition [13]: 32% | inhibition [14]: 8.67% | inhibition [15]: 44.7% | inhibition [16]: 37% | inhibition [17]: 74.7% | inhibition [18]: 0.33% | inhibition [19]: 2.45% | inhibition [20]: -0.03%

COc1cc(N2CCN(C(C)C)CC2)ccc1Nc1nc(Nc2ccc(F)cc2C(=O)NC[C@@H](O)CO)c2cc[nH]c2n1
inhibition [1]: 15.6% | inhibition [2]: 2.74% | inhibition [3]: 31.8% | inhibition [4]: -2.84% | inhibition [5]: -2.45% | inhibition [6]: -1.75% | inhibition [7]: 4.45% | inhibition [8]: 0.16% | inhibition [9]: 0.53% | inhibition [10]: 3.35% | inhibition [11]: -3.1% | inhibition [12]: -2.67% | inhibition [13]: -0.98% | inhibition [14]: -3.1% | inhibition [15]: -4.32% | inhibition [16]: -8.05% | inhibition [17]: -5.78% | inhibition [18]: 29.4% | inhibition [19]: 82.9% | inhibition [20]: -0.73%
